Experiment [1] concerns the target Ribosomal protein S6 kinase alpha-6 (Homo sapiens) (UniProt Q9UK32). Particulars: at 1 µM.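 Note: each value is a mean inhibition of RSK4 from a GSK PKIS panel screen.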
The target of experiment [2] is T1, Serine/threonine-protein kinase Sgk1 (Homo sapiens) (UniProt O00141).
T1 sequence (whole entry): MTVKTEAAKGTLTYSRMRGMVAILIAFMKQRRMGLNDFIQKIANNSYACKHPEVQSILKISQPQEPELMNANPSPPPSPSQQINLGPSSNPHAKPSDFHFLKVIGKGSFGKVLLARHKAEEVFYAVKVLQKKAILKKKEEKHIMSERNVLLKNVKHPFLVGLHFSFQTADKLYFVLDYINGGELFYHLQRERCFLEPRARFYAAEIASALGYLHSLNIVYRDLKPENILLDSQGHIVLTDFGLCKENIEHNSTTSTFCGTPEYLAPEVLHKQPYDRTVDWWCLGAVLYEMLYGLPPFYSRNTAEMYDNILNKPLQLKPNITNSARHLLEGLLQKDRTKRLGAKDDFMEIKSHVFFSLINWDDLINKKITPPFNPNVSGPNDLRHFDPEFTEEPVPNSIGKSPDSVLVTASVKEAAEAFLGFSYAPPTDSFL
Particulars: at 0.1 µM.

The target of experiment [3] is T1, Serine/threonine-protein kinase Sgk1 (Homo sapiens). The following applies: at 1 µM.
Experiment [4] concerns the target T2, Serine/threonine-protein kinase Sgk2 (Homo sapiens) (UniProt Q9HBY8).
T2 sequence (whole entry): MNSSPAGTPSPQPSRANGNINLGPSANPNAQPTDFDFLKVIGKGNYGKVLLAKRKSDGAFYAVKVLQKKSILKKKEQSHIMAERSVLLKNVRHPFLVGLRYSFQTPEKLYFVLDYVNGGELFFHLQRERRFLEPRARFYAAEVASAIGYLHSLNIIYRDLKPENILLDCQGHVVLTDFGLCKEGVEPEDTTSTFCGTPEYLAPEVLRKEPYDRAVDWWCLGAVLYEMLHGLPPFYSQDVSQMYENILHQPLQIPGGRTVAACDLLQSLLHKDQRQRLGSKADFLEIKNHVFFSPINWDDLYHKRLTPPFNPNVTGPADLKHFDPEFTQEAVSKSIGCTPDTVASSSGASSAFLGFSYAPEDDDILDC
Particulars: at 0.1 µM.

Experiment [5] deals with T2, Serine/threonine-protein kinase Sgk2 (Homo sapiens). Particulars: at 1 µM.
Experiment [6] addresses T3, Serine/threonine-protein kinase Sgk3 (Homo sapiens) (UniProt Q96BR1).
T3 sequence (whole entry): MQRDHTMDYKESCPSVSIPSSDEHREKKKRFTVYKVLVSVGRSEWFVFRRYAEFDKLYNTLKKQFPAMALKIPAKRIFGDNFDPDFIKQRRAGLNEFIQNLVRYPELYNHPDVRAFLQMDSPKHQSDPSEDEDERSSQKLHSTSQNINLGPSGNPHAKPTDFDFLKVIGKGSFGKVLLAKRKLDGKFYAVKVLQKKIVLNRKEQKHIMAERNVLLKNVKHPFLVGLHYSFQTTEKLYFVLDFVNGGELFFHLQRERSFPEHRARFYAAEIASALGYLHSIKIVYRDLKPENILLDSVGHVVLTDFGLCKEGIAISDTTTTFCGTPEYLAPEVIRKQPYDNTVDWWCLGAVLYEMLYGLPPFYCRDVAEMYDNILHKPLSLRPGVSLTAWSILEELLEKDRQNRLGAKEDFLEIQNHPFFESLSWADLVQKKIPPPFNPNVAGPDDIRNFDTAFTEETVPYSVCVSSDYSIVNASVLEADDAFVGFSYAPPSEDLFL
The following applies: at 0.1 µM.

The target in experiment [7] is T3, Serine/threonine-protein kinase Sgk3 (Homo sapiens). The following applies: at 1 µM.
Experiment [8] has as its target 5'-AMP-activated protein kinase catalytic subunit alpha-1 (Homo sapiens) (UniProt Q13131). Particulars: at 0.1 µM.
The target is the same in experiment [9]. Particulars: at 1 µM.
In experiment [10] the target is 5'-AMP-activated protein kinase catalytic subunit alpha-2 (Homo sapiens) (UniProt P54646). Particulars: at 0.1 µM.
For experiment [11] the target is unchanged. Particulars: at 1 µM.
Experiment [12] has as its target T4, NUAK family SNF1-like kinase 1 (Homo sapiens) (UniProt O60285).
T4 sequence (whole entry): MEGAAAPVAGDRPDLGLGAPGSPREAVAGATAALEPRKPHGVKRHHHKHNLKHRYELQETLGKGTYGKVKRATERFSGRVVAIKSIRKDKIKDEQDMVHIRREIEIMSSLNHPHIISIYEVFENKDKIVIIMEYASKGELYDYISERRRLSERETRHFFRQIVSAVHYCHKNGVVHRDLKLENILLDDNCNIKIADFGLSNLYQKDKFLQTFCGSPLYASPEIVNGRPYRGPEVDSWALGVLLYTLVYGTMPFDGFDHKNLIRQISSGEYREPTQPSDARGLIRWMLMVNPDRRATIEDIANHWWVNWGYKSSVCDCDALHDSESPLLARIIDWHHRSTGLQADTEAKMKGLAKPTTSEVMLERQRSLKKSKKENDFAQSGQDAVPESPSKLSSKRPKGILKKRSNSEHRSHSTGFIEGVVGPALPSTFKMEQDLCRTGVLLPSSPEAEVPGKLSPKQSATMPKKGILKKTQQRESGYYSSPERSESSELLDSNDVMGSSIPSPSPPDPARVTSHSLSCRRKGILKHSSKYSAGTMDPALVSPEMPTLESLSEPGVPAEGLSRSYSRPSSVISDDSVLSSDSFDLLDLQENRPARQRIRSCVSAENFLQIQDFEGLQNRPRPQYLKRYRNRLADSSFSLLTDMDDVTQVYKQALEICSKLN
The following applies: at 0.1 µM.

Experiment [13] deals with T4, NUAK family SNF1-like kinase 1 (Homo sapiens). The following applies: at 1 µM.
Experiment [14] addresses T5, Serine/threonine-protein kinase BRSK1 (Homo sapiens) (UniProt Q8TDC3).
T5 sequence (whole entry): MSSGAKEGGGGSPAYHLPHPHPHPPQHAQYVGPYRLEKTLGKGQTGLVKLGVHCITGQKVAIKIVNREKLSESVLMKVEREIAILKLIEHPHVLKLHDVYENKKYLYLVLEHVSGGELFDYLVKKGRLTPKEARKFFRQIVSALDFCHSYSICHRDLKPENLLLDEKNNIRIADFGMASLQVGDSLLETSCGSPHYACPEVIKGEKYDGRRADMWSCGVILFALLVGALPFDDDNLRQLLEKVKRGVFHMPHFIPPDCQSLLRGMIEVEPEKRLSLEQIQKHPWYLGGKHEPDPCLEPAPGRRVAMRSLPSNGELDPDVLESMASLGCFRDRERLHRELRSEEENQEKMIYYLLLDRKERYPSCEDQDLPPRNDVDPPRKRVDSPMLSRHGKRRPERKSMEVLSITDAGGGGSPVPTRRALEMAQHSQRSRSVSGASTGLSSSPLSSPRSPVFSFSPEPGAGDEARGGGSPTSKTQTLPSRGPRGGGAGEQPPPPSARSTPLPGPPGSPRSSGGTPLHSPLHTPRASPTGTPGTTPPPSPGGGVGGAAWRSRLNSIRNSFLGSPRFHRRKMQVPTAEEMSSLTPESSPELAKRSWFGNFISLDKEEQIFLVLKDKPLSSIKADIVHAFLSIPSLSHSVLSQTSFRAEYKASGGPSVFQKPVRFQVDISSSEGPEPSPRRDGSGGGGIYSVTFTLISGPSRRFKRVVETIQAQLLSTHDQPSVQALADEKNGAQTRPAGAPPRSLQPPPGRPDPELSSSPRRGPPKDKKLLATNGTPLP
The following applies: at 0.1 µM.

Experiment [15] concerns the target T5, Serine/threonine-protein kinase BRSK1 (Homo sapiens). Particulars: at 1 µM.
Experiment [16] addresses T6, Serine/threonine-protein kinase BRSK2 (Homo sapiens) (UniProt Q8IWQ3).
T6 sequence (whole entry): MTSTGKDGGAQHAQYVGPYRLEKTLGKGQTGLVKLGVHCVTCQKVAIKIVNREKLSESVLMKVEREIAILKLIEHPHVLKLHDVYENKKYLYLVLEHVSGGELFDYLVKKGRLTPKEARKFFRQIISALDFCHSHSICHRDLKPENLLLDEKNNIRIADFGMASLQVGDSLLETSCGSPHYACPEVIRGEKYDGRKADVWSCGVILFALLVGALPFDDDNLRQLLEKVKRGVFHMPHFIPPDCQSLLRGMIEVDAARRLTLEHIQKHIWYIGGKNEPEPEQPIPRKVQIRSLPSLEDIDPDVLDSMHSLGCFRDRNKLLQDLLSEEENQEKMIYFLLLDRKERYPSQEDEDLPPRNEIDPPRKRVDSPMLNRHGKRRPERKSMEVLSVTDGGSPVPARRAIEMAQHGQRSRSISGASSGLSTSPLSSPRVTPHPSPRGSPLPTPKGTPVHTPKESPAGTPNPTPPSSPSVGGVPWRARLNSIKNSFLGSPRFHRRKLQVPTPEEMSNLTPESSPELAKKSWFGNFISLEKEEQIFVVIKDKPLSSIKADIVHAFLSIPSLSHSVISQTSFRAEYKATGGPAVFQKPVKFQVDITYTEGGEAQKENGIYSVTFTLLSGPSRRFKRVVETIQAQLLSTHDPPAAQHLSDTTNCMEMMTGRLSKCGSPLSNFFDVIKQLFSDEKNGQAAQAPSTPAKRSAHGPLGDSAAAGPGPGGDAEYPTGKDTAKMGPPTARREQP
The following applies: at 0.1 µM.

Experiment [17] addresses T6, Serine/threonine-protein kinase BRSK2 (Homo sapiens). Particulars: at 1 µM.
Experiment [18] concerns the target Calcium/calmodulin-dependent protein kinase type 1D (Homo sapiens) (UniProt Q8IU85). Particulars: at 0.1 µM.
For experiment [19] the target is unchanged. The following applies: at 1 µM.
Experiment [20] addresses Calcium/calmodulin-dependent protein kinase type II subunit alpha (Homo sapiens) (UniProt Q9UQM7). Particulars: at 0.1 µM.

5'-AMP-activated protein kinase catalytic subunit alpha-2 (Homo sapiens), sequence (P54646 whole entry, looked up): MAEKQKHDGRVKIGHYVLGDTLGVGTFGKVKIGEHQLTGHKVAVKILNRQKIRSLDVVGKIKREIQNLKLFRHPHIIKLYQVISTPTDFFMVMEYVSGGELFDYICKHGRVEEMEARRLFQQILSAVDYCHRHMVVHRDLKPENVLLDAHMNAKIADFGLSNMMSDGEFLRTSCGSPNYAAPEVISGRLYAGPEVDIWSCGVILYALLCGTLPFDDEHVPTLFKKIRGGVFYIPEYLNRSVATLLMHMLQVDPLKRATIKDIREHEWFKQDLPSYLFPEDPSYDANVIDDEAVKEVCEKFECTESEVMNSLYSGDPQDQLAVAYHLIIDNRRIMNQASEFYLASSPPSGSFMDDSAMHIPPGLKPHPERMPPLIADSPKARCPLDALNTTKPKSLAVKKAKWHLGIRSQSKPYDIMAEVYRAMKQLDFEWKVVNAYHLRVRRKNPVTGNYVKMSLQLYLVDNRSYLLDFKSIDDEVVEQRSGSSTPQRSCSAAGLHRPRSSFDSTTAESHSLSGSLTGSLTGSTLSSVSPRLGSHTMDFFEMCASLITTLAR
Ribosomal protein S6 kinase alpha-6 (Homo sapiens), sequence (Q9UK32 whole entry): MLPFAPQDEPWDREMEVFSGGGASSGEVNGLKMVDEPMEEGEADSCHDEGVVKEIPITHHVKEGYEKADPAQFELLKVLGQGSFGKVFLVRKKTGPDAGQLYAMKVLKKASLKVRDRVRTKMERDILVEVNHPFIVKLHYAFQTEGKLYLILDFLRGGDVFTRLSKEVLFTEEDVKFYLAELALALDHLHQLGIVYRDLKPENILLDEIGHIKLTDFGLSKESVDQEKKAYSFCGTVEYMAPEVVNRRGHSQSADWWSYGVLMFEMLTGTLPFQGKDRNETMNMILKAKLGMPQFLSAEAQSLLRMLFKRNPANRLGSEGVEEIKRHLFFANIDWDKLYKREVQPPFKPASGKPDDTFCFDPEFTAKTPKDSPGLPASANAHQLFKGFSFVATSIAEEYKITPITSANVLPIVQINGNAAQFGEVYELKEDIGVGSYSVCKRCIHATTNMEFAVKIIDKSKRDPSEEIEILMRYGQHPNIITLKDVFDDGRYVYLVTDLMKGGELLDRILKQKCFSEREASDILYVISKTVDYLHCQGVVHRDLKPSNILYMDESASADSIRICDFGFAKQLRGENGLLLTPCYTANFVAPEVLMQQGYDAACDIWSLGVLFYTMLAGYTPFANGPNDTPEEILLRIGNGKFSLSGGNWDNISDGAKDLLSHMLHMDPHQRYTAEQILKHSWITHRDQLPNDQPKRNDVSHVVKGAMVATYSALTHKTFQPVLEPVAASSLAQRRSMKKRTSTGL
5'-AMP-activated protein kinase catalytic subunit alpha-1 (Homo sapiens), sequence (Q13131 whole entry, looked up): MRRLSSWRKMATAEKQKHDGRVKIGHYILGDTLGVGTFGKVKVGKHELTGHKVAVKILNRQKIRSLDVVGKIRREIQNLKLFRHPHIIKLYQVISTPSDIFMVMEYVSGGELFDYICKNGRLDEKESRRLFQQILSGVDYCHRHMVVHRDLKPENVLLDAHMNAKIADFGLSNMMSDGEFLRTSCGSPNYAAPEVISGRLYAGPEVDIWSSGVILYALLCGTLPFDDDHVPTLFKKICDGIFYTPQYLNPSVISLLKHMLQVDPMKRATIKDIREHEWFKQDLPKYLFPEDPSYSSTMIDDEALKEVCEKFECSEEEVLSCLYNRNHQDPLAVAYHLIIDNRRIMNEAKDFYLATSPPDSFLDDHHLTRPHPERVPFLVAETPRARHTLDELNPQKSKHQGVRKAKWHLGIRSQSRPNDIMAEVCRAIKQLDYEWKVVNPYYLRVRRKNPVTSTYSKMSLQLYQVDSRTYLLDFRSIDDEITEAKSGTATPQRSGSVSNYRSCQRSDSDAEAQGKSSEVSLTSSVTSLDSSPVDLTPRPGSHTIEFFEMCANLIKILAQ
Calcium/calmodulin-dependent protein kinase type 1D (Homo sapiens), sequence (Q8IU85 whole entry, looked up): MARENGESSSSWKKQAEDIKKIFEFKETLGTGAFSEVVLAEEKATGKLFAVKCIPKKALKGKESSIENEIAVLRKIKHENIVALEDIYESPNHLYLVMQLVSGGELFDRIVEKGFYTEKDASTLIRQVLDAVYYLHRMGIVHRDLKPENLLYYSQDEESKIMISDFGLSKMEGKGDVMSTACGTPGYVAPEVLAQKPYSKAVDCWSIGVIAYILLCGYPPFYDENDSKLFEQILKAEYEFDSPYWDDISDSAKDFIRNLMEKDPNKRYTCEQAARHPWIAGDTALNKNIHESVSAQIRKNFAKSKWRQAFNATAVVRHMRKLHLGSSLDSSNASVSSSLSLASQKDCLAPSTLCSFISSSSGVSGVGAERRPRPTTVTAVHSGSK
Calcium/calmodulin-dependent protein kinase type II subunit alpha (Homo sapiens), sequence (Q9UQM7 whole entry): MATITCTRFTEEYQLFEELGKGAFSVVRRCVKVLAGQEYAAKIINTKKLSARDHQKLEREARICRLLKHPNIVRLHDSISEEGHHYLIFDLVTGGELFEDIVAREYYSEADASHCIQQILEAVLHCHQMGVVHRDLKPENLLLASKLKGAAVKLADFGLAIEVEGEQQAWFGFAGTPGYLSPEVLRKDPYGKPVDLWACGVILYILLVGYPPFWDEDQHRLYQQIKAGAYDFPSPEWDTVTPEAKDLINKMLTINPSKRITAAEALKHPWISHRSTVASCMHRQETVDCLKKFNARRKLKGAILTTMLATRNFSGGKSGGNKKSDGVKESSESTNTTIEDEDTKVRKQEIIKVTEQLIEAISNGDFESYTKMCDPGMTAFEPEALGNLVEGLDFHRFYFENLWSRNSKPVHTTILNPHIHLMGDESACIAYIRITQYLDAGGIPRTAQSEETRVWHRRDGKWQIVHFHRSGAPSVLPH

Take `COc1ccc(-c2cc3c(N)ncnc3o2)cc1`: the inhibition is 1.58% in [1]; 0.5% in [2]; -0.33% in experiment [3]; -1.01% in experiment [4]; 1.43% in [5]; -1.34% in [6]. Besides, the inhibition in [7] was -2.55%; in experiment [8], 0.03%; in experiment [9], 0.8%; in [10], 0.21%; in experiment [11], -2.04%; in [12], 2.2%. Also, the inhibition in [13] was 2.41%; in [14] it was -0.42%; in experiment [15], -0.34%; in [16] it was 0.68%; in [17], 1.73%; in [18], 1.05%. Further, the inhibition in experiment [19] is 2.96%; in experiment [20], -1.62%.

For the compound `COc1cc2c(cc1Nc1nc(Nc3ccsc3C(N)=O)c3cc[nH]c3n1)N(C(=O)CN(C)C)CCC2(C)C`, the inhibition in [1] was found to be 49.6%; in experiment [2], 3.7%; in experiment [3] it was 4.59%; in [4], 2.95%; in [5], 2.79%; in [6], 2.75%. The inhibition in experiment [7] amounted to 4.25%; in [8], 6.5%; in experiment [9], 7.07%; in [10], 6.92%; in experiment [11], 7.54%; in experiment [12], 5.54%. Further, the inhibition in experiment [13] was found to be 9.13%; in experiment [14], 4.27%; in experiment [15], 6.36%; in [16], 4.89%; in [17], 4.71%; in experiment [18], 5.46%. In addition, the figures for the inhibition in experiment [19] and in [20] were 30.8% and 4.03%, respectively.

Turning to `COc1cc(Nc2nccc(Nc3ccc4c(C)n[nH]c4c3)n2)cc(OC)c1OC`, the inhibition in [1] is 2.74%; in experiment [2], 3.49%; in [3], 5.3%; in experiment [4], -0.28%; in experiment [5], -0.14%; in experiment [6] it was 2.13%. For the same compound, the inhibition was 1.07% in experiment [7]; 1.6% in experiment [8]; 1.71% in experiment [9]; 2.15% in experiment [10]; 5.95% in [11]; 10.4% in experiment [12]. In addition, the inhibition was 35.5% in [13]; 3.57% in experiment [14]; 3.29% in experiment [15]; 2.02% in experiment [16]; 1.97% in experiment [17]; 3.39% in experiment [18]. Also, the inhibition turned out to be 6.21% in experiment [19] and 4.54% in [20].

`CNC(=O)c1cncc(/C=C/c2ccccc2Cl)c1`: the inhibition in experiment [1] turned out to be 0.65%; in experiment [2] it was 0.52%; in [3], 3.45%; in experiment [4], 3.22%; in experiment [5], 1.73%; in [6], 2.89%. The inhibition in [7] was 3.36%; in [8] it was 1.03%; in [9], 2.25%; in [10], -2.07%; in experiment [11], -0.38%; in [12], 4.61%. In addition, the inhibition in [13] was found to be 4.26%; in experiment [14] it was 0.56%; in [15], 8.62%; in [16] it was 0.31%; in experiment [17], 8.91%; in [18], 0.88%. Also, the figures for the inhibition in experiment [19] and in experiment [20] were -1.08% and 1.53%, respectively.

The values are drawn from ChEMBL document CHEMBL1961873, “Compounds: GSK PKIS; Assays: Nanosyn kinase panel” (2012).
